Measured values reported in PubChem BioAssay (NCI).
Several values for one entry are separate records, joined by “and”; a condition that tells them apart may be missing. Equal values may be shown once. The panel holds about 79,000 compounds, 15% with a hit somewhere; the sample as a whole holds those more often. Values without a mark were called inactive. Activity calls are given as the source filed them. No stated cut-off is given here; in the data, active means growth inhibition above about 70%; inactive means the rest.

Legend:
[1] = NCI Yeast Anticancer Drug Screen. Data for the rad50 strain (AID 155);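 further: 0% = growth of vehicle-only cultures of the same strain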; conditions: S. cerevisiae rad50 strain growth inhibition; at 50.0 µM; hits give high values
Summary of the method: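 Readout: growth inhibition relative to vehicle-treated cultures. Compound exposure was carried out in a genetically defined yeast strain deficient in DNA damage repair.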

[2] = NCI Yeast Anticancer Drug Screen. Data for the mec2-1 strain (AID 157); conditions: S. cerevisiae mec2-1 strain, at 50.0 µM, hits give high values
Summary of the method: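 Each compound was tested on mec2-1 yeast, a strain altered in DNA damage repair or cell cycle control. Growth inhibition is reported relative to vehicle.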

[3] = NCI Yeast Anticancer Drug Screen. Data for the sgs1 mgt1 strain (AID 161);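 further: 0% = growth of cultures given vehicle only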; conditions: S. cerevisiae sgs1 mgt1 strain, at 50.0 µM, hits give high values
Summary of the method: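 Test agents were incubated with a DNA-repair-mutant yeast strain. Growth was then read and compared against vehicle-treated controls.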

[4] = NCI Yeast Anticancer Drug Screen. Data for the cln2 rad14 strain (AID 165);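 further: 0% = growth equal to vehicle treated cultures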; conditions: S. cerevisiae cln2 rad14 strain, at 50.0 µM, hits give high values
Summary of the method: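 Test compounds were added to cln2 rad14 yeast cultures; inhibition of growth was then determined by comparison with vehicle treatment.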

[5] = NCI Yeast Anticancer Drug Screen. Data for the bub3 strain (AID 167); conditions: S. cerevisiae bub3 mutant strain, at 50.0 µM, hits give high values
Summary of the method: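 Readout: yeast growth inhibition, expressed relative to vehicle-only wells. The test organism is a mutant strain from a panel with lesions in DNA repair or checkpoint genes.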

[6] = NCI Yeast Anticancer Drug Screen. Data for the mlh1 rad18 strain (AID 175); conditions: S. cerevisiae mlh1 rad18 strain growth inhibition; at 50.0 µM; hits give high values
Summary of the method: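 Inhibition values reflect reduced growth of mutant yeast versus vehicle-treated controls following compound exposure; the mutations affect DNA damage repair.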

| Compound | growth inhibition [1] | growth inhibition [2] | growth inhibition [3] | growth inhibition [4] | growth inhibition [5] | growth inhibition [6] |
| --- | --- | --- | --- | --- | --- | --- |
| Cc1ccccc1N | 4.1% | -14.4% | -1.15% | -1.7% | -1.55% | 4.4% |
| CCOC(CP(=O)(OCC)OCC)OCC | -13.2% and 8.45% | -26.2% and -14.3% | -16.2% and 4.65% | 16.2% and 15.7% | 3.65% and 6.5% | -25.4% and 14.4% |
| O=S(=O)(c1ccccc1)N1CN2CCN(C2)C1 | 17.6% | 7.2% | 31.6% | 2.65% | 5.5% | 10.4% |
| Cc1nc2ccccc2c(=O)n1-c1ccc(N(CCCl)CCCl)cc1 | -0.6% | -9.25% | -17.1% | -6.9% | 4.8% | 4.5% |
| COC1=CC23CCCN2CCc2cc4c(cc2C3C1O)OCO4 (stereo unspecified) | -6.9% and 0.4% and -9.15% | -23.4% and -25.8% and -28.7% | 16.3% and 17.1% and 15.6% | 4% and 8.1% and 2.4% | -12.8% and -5.35% and -6.25% | -3.85% and -1.8% and -36% |
| CC1CC(C)(O)CC(C(O)CC2CC(=O)NC(=O)C2)C1=O (stereo unspecified) | 55.9% | 51% | 48.2% | 56.1% | 67% | 68.2% |
| CN1C2CCC1CC(=O)C2 | -14.6% | -48.2% | -32.6% | -8.35% | -29.9% | -27.4% |
| Nc1ccc(C(=O)Nc2ccc([As](=O)(O)O)cc2)cc1 | 4.35% | 11.4% | 7.8% | -17.3% | 5.4% | 23.9% |
| Nc1n[nH]c(CCc2nc(N)n[nH]2)n1 | 22.8% | -12.2% | -18.1% | 7.65% | 11.6% | 4.9% |
| CNC(=O)Oc1cc(OC)ccc1C(=O)c1ccccc1 | 2.45% | 6.85% | 32.6% | -21.6% | 5.35% | 47% |
| Cc1cc(Cl)ccc1NC(=O)/C(CC(=O)CC(c1ccccc1)c1c(O)c2ccccc2oc1=O)=N\O (stereo unspecified) | -14.9% | -8.4% | 3.05% | -37.6% | -29.1% | -5.8% |
| N[C@H](Cc1ccc2oc3cc(=O)c4ccccc4c-3nc2c1)C(=O)O | 20.8% | 33.4% | 24.7% | 15.1% | 35.5% | 39.2% |
| C[N+]1(CC2CC2)C2CC(OC(=O)C(CO)c3ccccc3)CC1C1OC12 (stereo unspecified) | 11.1% | 23.9% | 10.7% | 9.55% | -0.6% | -33.5% |
| c1ccc2c(c1)Nc1ccccc1S2 | 41% | 10.1% | 17.9% | 28.4% | 28.5% | 34.2% |
| CC(C)CCCCCc1ccc(OCCOc2ccc(C(=O)Nc3ccc(S(=O)(=O)F)cc3[N+](=O)[O-])cc2)cc1 | 42.1% | -8.75% | 26.2% | -11.7% | 0.5% | 9.85% |
| CCC1=CC2CN3CCc4c([nH]c5ccccc45)C(C(=O)OC)(C2)C13 (stereo unspecified) | 30.2% and -9.75% | -26.9% and -17.9% | -12.8% and -33.1% | -19.3% and -6.65% | -2.3% and -38.2% | -17.6% and -19.2% |
| Cc1cc(N(CCCl)CCCl)ccc1CN1CCCN(Cc2ccc(N(CCCl)CCCl)cc2C)C1c1cc(O)cc(Br)c1 | 43% | 24.5% | 35.4% | -2.55% | 9.3% | 37.9% |
| NC(=Nc1ccccc1)N/N=C/c1c[nH]c2ccccc12 | -15.2% | -14.9% | -20.2% | 3.45% | -7.15% | -50% |

| Compound | growth inhibition [1] | growth inhibition [2] | growth inhibition [3] | growth inhibition [4] | growth inhibition [5] | growth inhibition [6] |
| --- | --- | --- | --- | --- | --- | --- |
| COC1C(O)C(C)OC(O[C@@H]2C[C@H]3CC[C@@H]4[C@H](CC[C@]5(C)[C@@H](C6=CC(=O)OC6)CC[C@]45O)[C@@]3(C)[C@H](O)C2)C1O (stereo partly specified) | 1.4% | -12.5% | -3.55% | -6.35% | 1% | 3.8% |
| CCOC(=O)C1OC(C2(C)OC3(OC4(C=CC3O)OC(C(C)C(=O)C(C)C(O)C(C)CC(C)c3c(Cl)cc(C)c(O)c3C(=O)O)C(C)CC4C)C(C)C2OC)CC1O (stereo unspecified) | -12.7% | -27% | -6.95% | 22.9% | 5.9% | 5.75% |
| C1=[N+]2CCCC2Cc2ccc3ccccc3c21 (stereo unspecified) | -17.8% | -6.1% | -4.15% | -16.4% | -4.6% | -8.85% |
| CCCCCCCCCCCCCCC(=O)[O][Hg][c]1ccccc1 | 99.2% (active) | 98.9% (active) | 99.5% (active) | 99% (active) | 99.2% (active) | 99.1% (active) |
| Cc1cc(C)[n+](CCc2ccccc2)c(C)c1 | 5.15% | 2.55% | -3.25% | -6.3% | 2.4% | 4.25% |
| N#CC(c1ccccc1)c1ccccc1 | -12.9% | 9.35% | -4.55% | -17.6% | 20.6% | 31.3% |
| C=CP(=O)(OCCCl)OCCCl | 24.5% | -0.7% | 2.3% | 18.1% | -1.6% | 12.9% |
| O=C(COc1ccc(Cl)c(Cl)c1)NCCc1cc[n+](Cc2ccc(Cl)cc2S(=O)(=O)F)cc1 | 7.45% | 5.4% | -9.05% | 31.5% | 1.8% | 11.9% |
| Clc1cccc2c(N3CC3)cnnc12 | 17.6% | -1.3% | -13.3% | 1.4% | -16.6% | -2.55% |
| O=C(CC(=O)C(F)(F)F)c1cccs1.[Fe] | 22.1% and 27.1% | 34.8% and 30.1% | 33.2% and 28.4% | 11.2% and 10.8% | 20.9% and 21.2% | 48.2% and 42.5% |
| O=C(Cc1cccc([N+](=O)[O-])c1)Nc1cccc(S(=O)(=O)F)c1 | 5.8% | -19.6% | -20.3% | -2.9% | 16.6% | 23.9% |
| CCOP(=O)(OCC)/C(C#N)=C/c1cn(C)cn1 | -3.35% | 1.95% | -5.95% | -16.1% | -4.65% | -21.8% |
| COc1ccc(CC2C3=C(CCCC3)CCN2C)cc1 (stereo unspecified) | 45.2% | 21.9% | 28.6% | 21.8% | 17.6% | -25.8% |
| CC(=O)Nc1ccc(C(=O)O)cc1 | 5.05% | -1% | 0.1% | 33% | 0.15% | 1.8% |
| COc1cc([C@@H]2c3cc(O)c(OC)cc3C[C@H]3C(=O)OC[C@@H]23)ccc1O | 20.1% | -13.7% | 26.2% | 10.3% | 25.3% | -1.6% |
| [Pd].[Pd].[S-]CC[S-].[S-]CC[S-].c1ccc([PH+](c2ccccc2)c2ccccc2)cc1.c1ccc([PH+](c2ccccc2)c2ccccc2)cc1 | -4.9% | 5.5% | 8.9% | -22.1% | -2.35% | 13.1% |
| C/C=C1/CN2CCC34c5ccccc5N(C)C23C2CC1C4(C(=O)OC)C(O)O2 (stereo unspecified) | -31% | -31.8% | -24.7% | -4.2% | -8.4% | -58.9% |
| CCOP(=O)(CSCCC1(C)NC(=O)NC1=O)OCC (stereo unspecified) | 8.6% | -9.7% | 23.9% | 2.65% | 7.2% | 7.45% |
